Results taken from PubChem BioAssay (Tox21).
Records with an inconclusive call do not appear. Calls of active or inactive are those of the source. Unless noted, calls follow the shape of the dose curve; as a rule, active = well fitted curve in the direction sought with a large enough effect in the repeat runs; inconclusive = weak or mixed curves; inactive = no such curve, though single readings can be large; an effect the other way counts as inactive or inconclusive.

Key:
[1] = A CellTox Green Cytotoxicity Assay to monitor cytotoxicity in HepG2 cells - 8 hour (AID 1224890); conditions: CellTox Green fluorescence; series mostly up to 76.8 µM; also: nearly all actives have a fitted effect of over 45% in size
In short: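 Cells and non-lytic dye reagent are dispensed together (600 HepG2 cells/well) and incubated 5 h before DMSO compound transfer. Kinetic fluorescence is then recorded in the same wells during 40 h at 37 C.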

[2] = qHTS assay to identify small molecule antagonists of the estrogen receptor alpha (ER-alpha) signaling pathway using the BG1 cell line in the presence of 0.1 nM 17-beta-estradiol - cell viability counter screen (AID 1259241); conditions: VM7Luc4E2 (BG1) viability, CellTiter-Fluor protease, 22 h, 0.1 nM estradiol agonist added; series mostly up to 92.4 µM; also: nearly all actives have a fitted effect of over 40% in size
In short: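 VM7Luc4E2 cells (endogenous ER-alpha, 4×ERE-luciferase), hormone-starved 5 days in charcoal-stripped FBS, were treated with compounds plus 0.1 nM 17beta-estradiol for 22 hr at 37C; viability read in same wells as CellTiter-Fluor live-cell protease fluorescence.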

[3] = qHTS assay to identify small molecule antagonists of the androgen receptor (AR) signaling pathway using the MDA cell line in the presence of 0.5 nM R1881 - cell viability counter screen (AID 1259242); conditions: MDA-kb2 viability, CellTiter-Fluor protease fluorescence, 16 h; series mostly up to 92.4 µM; also: nearly all actives have a fitted effect of over 45% in size
In short: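 Steps: plate MDA-kb2 cells, rest 5 hr at 37C without CO2; pin in compounds in DMSO; add R1881 to 0.5 nM final; incubate 16 hr; add CellTiter-Fluor, 30 min; read fluorescence.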

[4] = qHTS assay to identify small molecule HDAC inhibitors - cell viability counter screen (AID 1259365); conditions: HCT-116 viability, CellTiter-Glo ATP luminescence, 2 h; series mostly up to 92.4 µM; also: nearly all actives have a fitted effect of over 50% in size
In short: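 Wild-type HCT-116 cells were seeded at 1,500 per well, incubated overnight at 37 C, then exposed to compounds in DMSO for 2hr. Viability was read by CellTiter-Glo luminescence after 30min at room temperature.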

[5] = qHTS assay to identify small molecule agonists of the sonic hedgehog signaling (Shh) pathway - cell viability counter screen (AID 1259366); conditions: NIH/3T3 Gli1-Luc viability, CellTiter-Fluor, 24 h; series mostly up to 92.4 µM; also: nearly all actives have a fitted effect of over 50% in size
In short: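 NIH/3T3-derived 3T3 Gli1-Luc cells (stable Gli1-responsive firefly luciferase reporter) were seeded, rested 4 hr at 37 C/5% CO2, then exposed to compounds in DMSO for 24 hr; viability was read by CellTiter-Fluor fluorescence in the same wells.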

[6] = qHTS assay to identify small molecule antagonists of the sonic hedgehog signaling (Shh) pathway - cell viability counter screen (AID 1259367); conditions: NIH/3T3 Gli1-Luc viability, CellTiter-Fluor, 24 h; series mostly up to 92.4 µM; also: nearly all actives have a fitted effect of over 55% in size
In short: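 Viability was read by CellTiter-Fluor fluorescence in the same wells, reagent added 23 hr into compound treatment and incubated 1 hr at 37C. The 3T3 Gli1-Luc reporter cells (2,000/well) received conditioned medium after compound and ran 24 hr.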

[7] = molecular target: Estrogen receptor (Homo sapiens) (UniProt P03372); experiment: qHTS assay to identify small molecule antagonists of the estrogen receptor alpha (ER-alpha) signaling pathway using the BG1 cell line in the presence of 0.1 nM 17-beta-estradiol (AID 1259244); conditions: VM7Luc4E2 (BG1) ERE-luciferase, antagonist mode, 0.1 nM E2, 22 h; series mostly up to 92.4 µM; also: nearly all actives have a fitted effect of over 50% in size
Chain of Estrogen receptor (Homo sapiens) (P03372 whole entry, looked up): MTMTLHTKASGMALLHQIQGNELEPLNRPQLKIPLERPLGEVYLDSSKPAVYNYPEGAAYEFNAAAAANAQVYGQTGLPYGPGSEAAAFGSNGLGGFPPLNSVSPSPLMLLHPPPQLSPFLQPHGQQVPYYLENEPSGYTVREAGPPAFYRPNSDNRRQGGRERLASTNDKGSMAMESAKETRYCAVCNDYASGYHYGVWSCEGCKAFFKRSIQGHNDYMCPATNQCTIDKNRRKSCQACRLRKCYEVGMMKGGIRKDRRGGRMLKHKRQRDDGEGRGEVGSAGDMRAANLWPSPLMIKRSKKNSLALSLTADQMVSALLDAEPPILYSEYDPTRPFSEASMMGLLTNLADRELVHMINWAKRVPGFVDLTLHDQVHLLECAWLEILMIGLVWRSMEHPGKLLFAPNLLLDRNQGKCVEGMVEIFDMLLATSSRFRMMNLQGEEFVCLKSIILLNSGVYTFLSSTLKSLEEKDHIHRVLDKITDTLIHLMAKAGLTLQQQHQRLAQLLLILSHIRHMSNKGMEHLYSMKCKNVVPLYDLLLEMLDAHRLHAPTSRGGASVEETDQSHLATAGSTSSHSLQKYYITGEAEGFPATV
In short: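 Antagonist mode: compounds in DMSO are pinned onto VM7Luc4E2 reporter cells, 0.1 nM final 17beta-estradiol is added, and after 22 h at 37C luciferase luminescence is measured with ONE-Glo.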

[8] = qHTS assay to identify small molecule phospholipidosis (PLD) inducers (AID 1259344; active = well fitted curve in the direction sought with a large enough effect; an effect the other way counts as inactive or inconclusive); conditions: HepG2 phospholipidosis, LipidTOX Red imaging, 24 h; series mostly up to 38.3 µM
In short: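 Phospholipid accumulation was scored by imaging: fixed, Hoechst-counterstained HepG2 cells stained with LipidTOX Red after 24 h compound exposure at 37 C. Read-outs were pit count and pit intensity per well or per cell, with amiodarone and DMSO controls.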

[9] = qHTS assay to identify small molecule HDAC inhibitors (AID 1259364); conditions: HCT-116 HDAC-Glo I/II luminescence, 2 h; series mostly up to 92.4 µM;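 also: wild-type HCT-116 cells with endogenous class I/II HDAC activity; top concentration of the series differs between compounds; nearly all actives have a fitted effect of over 45% in size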
In short: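 Cells (HCT-116, wild type) are seeded at 1,500 per well, incubated overnight, treated with compound in DMSO for 2 hr, then developed with HDAC-Glo I/II reagent for 30 min at room temperature.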

Measured: Potency

CCn1c(=O)c2c(nc(/C=C/c3ccc(OC)c(OC)c3)n2C)n(CC)c1=O
inactive: [1] | [2] | [3] | [4] | [5]

COc1cc(C)cc(O)c1
not listed: [7] | [8] | [9]
inactive: all other assays above

CCCCCC[C@@H](CCC)C(=O)O
not listed: [3]
inactive: all other assays above

OCCN1C[C@H](O)[C@@H](O)[C@H](O)[C@H]1CO
not listed: [3] | [4]
inactive: all other assays above

NS(=O)(=O)c1cc2c(cc1Cl)NC(CSCc1ccccc1)=NS2(=O)=O
not listed: [3] | [4] | [6]
inactive: all other assays above

CCCc1ccccc1O
not listed: [7] | [8]
inactive: all other assays above

OC1OC[C@@H](O)[C@H](O)[C@H]1O (stereo partly specified)
not listed: [4] | [7] | [8]
inactive: all other assays above

N#CCN(CC#N)CCN(CC#N)CC#N
not listed: [7] | [8]
inactive: all other assays above

C=C[Si](OC)(OC)OC
not listed: [3] | [8]
inactive: all other assays above

COC(C(=O)O)c1ccccc1 (stereo unspecified)
inactive: [1] | [2] | [3] | [4] | [6]

c1ccc2cnncc2c1
not listed: [3] | [4] | [8]
inactive: all other assays above

NC(CS)C(=O)O (stereo unspecified)
not listed: [3] | [4] | [7]
inactive: all other assays above

OC[C@H]1O[C@@H]2O[C@H]3[C@H](O)[C@@H](O)[C@@H](O[C@H]4[C@H](O)[C@@H](O)[C@@H](O[C@H]5[C@H](O)[C@@H](O)[C@@H](O[C@H]6[C@H](O)[C@@H](O)[C@@H](O[C@H]7[C@H](O)[C@@H](O)[C@@H](O[C@H]8[C@H](O)[C@@H](O)[C@@H](O[C@H]9[C@H](O)[C@@H](O)[C@@H](O[C@H]1[C@H](O)[C@H]2O)O[C@@H]9CO)O[C@@H]8CO)O[C@@H]7CO)O[C@@H]6CO)O[C@@H]5CO)O[C@@H]4CO)O[C@@H]3CO
inactive: [1] | [2] | [9] | [4] | [6]

CCN1CCN(c2cc3c(cc2F)c(=O)c(C(=O)O)cn3C2CC2)CC1
inactive: [1] | [2] | [8] | [9] | [4]

Fc1ccccc1-c1ccccc1
not listed: [3] | [5] | [8]
inactive: all other assays above

c1cc(CN2CCCCC2)cc(OCCCNc2nc3ccccc3s2)c1
inactive: [1] | [2] | [8] | [4]

NC(=O)c1ncn([C@@H]2O[C@H](CO)[C@@H](O)[C@H]2O)c1N
not listed: [1]
inactive: all other assays above

CC1=CC(C)C(C=O)C(C)C1 (stereo unspecified)
not listed: [3] | [8]
inactive: all other assays above
